A selection: hits, their analogues and other compounds. The true share with any hit is near 3.5%.
MITF inh: inhibitors of human MITF | O75030 | AlphaScreen MITF homodimerization, bead proximity signal | inhibition, % at 2.6 µM | 650,000 compounds, 0.91% hits; in the data active = inhibition above about 50%;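 note: 0% = vehicle wells with protein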
FBW7 act: activators of human E3 ligase FBW7 | Q969H0 | AlphaScreen FBW7–phospho-cyclin E peptide binding, activator screen | normalized activity (activation), % at 26.1 µM | 650,000 compounds, 0.13% hits | AID 1259310; in the data active = normalized activity above about 1.9%;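 note: purified mutant Fbw7 with reduced substrate affinity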
Target sequence (Q969H0 whole entry, looked up): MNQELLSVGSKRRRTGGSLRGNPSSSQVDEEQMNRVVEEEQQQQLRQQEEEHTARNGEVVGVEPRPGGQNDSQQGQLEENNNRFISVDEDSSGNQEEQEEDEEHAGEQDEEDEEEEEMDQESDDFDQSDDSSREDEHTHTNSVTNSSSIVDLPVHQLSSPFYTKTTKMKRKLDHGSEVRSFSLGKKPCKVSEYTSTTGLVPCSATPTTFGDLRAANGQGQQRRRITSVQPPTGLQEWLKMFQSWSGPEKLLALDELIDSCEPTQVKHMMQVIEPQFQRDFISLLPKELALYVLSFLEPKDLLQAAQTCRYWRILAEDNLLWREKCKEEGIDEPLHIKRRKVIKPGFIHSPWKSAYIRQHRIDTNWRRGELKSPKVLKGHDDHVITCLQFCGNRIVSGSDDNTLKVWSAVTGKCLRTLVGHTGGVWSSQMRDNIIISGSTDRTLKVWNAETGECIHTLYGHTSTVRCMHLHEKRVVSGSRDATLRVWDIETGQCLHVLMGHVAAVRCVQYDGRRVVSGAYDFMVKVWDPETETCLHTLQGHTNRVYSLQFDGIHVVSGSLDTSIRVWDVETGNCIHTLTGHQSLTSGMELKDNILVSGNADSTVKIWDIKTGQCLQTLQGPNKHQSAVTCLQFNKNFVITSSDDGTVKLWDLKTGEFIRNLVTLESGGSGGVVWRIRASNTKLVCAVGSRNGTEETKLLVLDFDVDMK
GPR151 activ: human GPR151 activation; Q8TDV0; PathHunter beta-arrestin GPR151 cells, luminescence; activation, % at 11.2 µM; 650,000 compounds, 1% hits; AID 1508602; in the data active = activation above about 4.9%;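 note: 0% = median of compound wells and 100% = cells with positive control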
TEAD-YAP block: TEAD-YAP interaction inhibition | AID 1259422 | HEK-TIYL cells, TEAD-Gal4/YAP UAS-luciferase luminescence | inhibition, % at 9.12 µM | 640,000 compounds, 1.4% hits; in the data active = inhibition above about 32%;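 note: 0% = median of test compound wells and 100% = reference inhibitor wells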
MITF confirm: human MITF inhibition, confirmation; shares compounds with MITF inh; AlphaScreen MITF homodimerization, biotin/His-MITF beads; inhibition, % at 2.6 µM; 4,700 compounds, 16% hits; AID 1259372;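 active = inhibition above a cutoff derived from the DMSO control wells, cut at about 28% in these data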;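 note: 0% = MITF dimer wells with DMSO only; inhibitors lower the bead chemiluminescence by keeping MITF from dimerizing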
AlphaScreen DR: AlphaScreen optical interference, dose response counter-screen; 480 compounds, 6% hits; AID 1259373; shares compounds with MITF inh; IC50, µM; AlphaScreen optical interference counterscreen, cell-free; call rule not given here
AS interf ctr: optically interferes with AlphaScreen signal; shares compounds with MITF inh; AID 1259376; LysRS AlphaScreen counterscreen, signal interference, triplicate; 4,700 compounds, 7.6% hits; inhibition, % at 2.6 µM;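 active = inhibition above a cutoff derived from the DMSO control wells, cut at about 30% in these data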
* hit, by the source's call; nt = no result shown.

SMILES	MITF inh	FBW7 act	GPR151 activ	TEAD-YAP block	MITF confirm	AS interf ctr	others
CCCCC[C@H](O)/C=C/[C@H]1[C@H](O)CC(=O)[C@@H]1C/C=C\CCCC(=O)NCCCCCNC(=O)CCCCC1SC[C@@H]2NC(=O)N[C@H]12 (stereo partly drawn)	124*	nt	0	nt	124*	101*
CN(C)c1cccc(Nc2ccnc3c(-c4ccsc4)cnn23)c1	-12	0	0	-3	nt	nt
CCCOc1cccc(OCCN2CCN(CC)CC2)c1	79*	1	4	0	9	13
O=C(/C=C/c1ccco1)C1=C(O)C(=O)N(CCCN2CCOCC2)C1c1ccco1 (stereo not drawn)	79*	0	1	4	60*	-7	AlphaScreen DR=>6.5
O=C(CNCC1CCCO1)Nc1ccccc1N1CCCCC1 (stereo not drawn)	60*	0	0	3	12	11
O=C1CCCN1CCCNc1nc(N2CCc3ccccc3C2)nc2c1ncn2CCN1CCCC1=O	-3	0	-1	11	nt	nt
Clc1cc(CNC2CCN(Cc3ccccc3)CC2)cc2c1OCCO2	58*	0	0	3	10	10
CCOC(=O)c1cnc2c(OC)cccc2c1Nc1ccccc1OC	-3	0	-1	7	nt	nt
O=C(NCC(c1cccs1)N1CCc2ccccc2C1)c1c(F)cccc1Cl (stereo not drawn)	7	0	-1	-4	nt	nt
CCCCc1ccc(-c2nc(Nc3cc(Oc4ccc(F)cc4)cc([N+](=O)[O-])c3)c3ccccc3n2)cc1	16	0	1	-11	nt	nt
Cc1ccc(CN2CCN(CCCc3ccccc3)CC2)cc1	66*	0	2	6	-13	-2
COc1ccc(C(=O)/C=C/Nc2ccc(O)cc2C)cc1OC	7	0	-1	-14	nt	nt
Cc1ccc(S(=O)(=O)NCCC(=O)N2CCCC2)cc1	6	0	0	3	nt	nt
O=C(CN1CCN(Cc2ccccc2)CC1)Nc1ccc(C(=O)N2CCCCC2)cc1	65*	0	1	3	12	-2
C=CCC(O)(CC=C)C(C)NC(=O)CCC1(Cc2ccc3ccccc3c2)CCC(=O)N1 (stereo not drawn)	2	0	0	5	nt	nt
c1cncc(-c2cc(NCCCn3ccnc3)nc(-c3cccnc3)n2)c1	65*	-1	2	8	29*	39*
Cc1nc(N2CCOCC2)c2ccsc2n1	82*	0	-1	0	0	-6
COC(=O)c1ccccc1NS(=O)(=O)c1ccc2[nH]c(=O)c(=O)[nH]c2c1	68*	0	0	-3	-1	1
COc1ccc(C(NC(=O)C2CCN(C(=O)c3ccoc3)CC2)c2ccccn2)cc1 (stereo not drawn)	-3	1	0	-9	nt	nt
Cc1ccc(N(CC(=O)NCc2ccccc2C)S(C)(=O)=O)cc1C	8	0	2	1	nt	nt
O=C(/C=C/c1ccccc1)N1CCCc2ccccc21	3	0	2	-27	nt	nt
O=C(CN1CCOCC1)Nc1ccccc1N1CCOCC1	87*	0	2	7	16	17
CCOc1ccc(C(F)(F)F)cc1NC(=O)c1ccc(Cl)cc1	7	0	-1	2	nt	nt
Cn1c(SCC(=O)O)nnc1-c1cnccn1	61*	0	0	-5	9	7
Cc1ccc2nc(-c3ccc4c(c3)C(=O)N(c3ccc(Sc5ccc([N+](=O)[O-])cc5)cc3)C4=O)oc(=O)c2c1	-1	0	1	-2	nt	nt
SMILES	MITF inh	FBW7 act	GPR151 activ	TEAD-YAP block	MITF confirm	AS interf ctr	others
CCN1CCN(CCCOc2ccc3ccccc3c2Br)CC1	61*	0	0	-19	7	15
CCN1C(=O)S/C(=C\c2ccc(OC)c(O)c2)C1=O	-3	0	3	-56	nt	nt
Cn1cccc1CN1CCN(C(=O)c2ccc(-c3ccccc3)cc2)CC1	33	0	1	-6	nt	nt
CCS(=O)(=O)N1CCN(Cc2cc(Br)ccc2OC)CC1	52*	0	0	23	10	14
COCCn1c(C)cc(C(=O)CSc2nc(C)c(C)c(C)n2)c1C	6	0	1	-5	nt	nt
Cc1cn[nH]c1C1CCCN(S(=O)(=O)c2ccc(F)c(F)c2)C1 (stereo not drawn)	-7	0	-1	1	nt	nt
COc1ccc(OC)c(CNc2cccc(C)c2)c1	64*	0	2	5	15	22
O=C1CCN(C(=O)c2ccc3c(c2)OCO3)c2cc3ccccc3cc21	5	0	0	-5	nt	nt
COc1c(C)cccc1C(=O)NC(=S)Nc1ccc(S(N)(=O)=O)cc1	-1	0	0	-39	nt	nt
c1ccc(-c2nn3cnnc3c3ccccc23)cc1	6	0	1	-15	nt	nt
CN1CCC(N(C)CC(O)COCc2ccccc2Cl)CC1 (stereo not drawn)	87*	0	3	-1	8	15
O=C(COc1ccc(Br)cc1Br)Nc1ccc2c(c1)OCO2	6	0	-1	-50	nt	nt
Cc1ccc(/C=N/NC(=O)c2cc(-c3ccccc3)n[nH]2)cc1	-5	0	1	-8	nt	nt
CCCCCc1nnc(NC(=O)C2CCCO2)s1 (stereo not drawn)	-8	0	-1	-52	nt	nt
O=C(CN1CCCN(CC(=O)NCc2ccccc2)CC1)NCc1ccccc1	93*	0	0	-9	4	-2
O=C(O)CCC(NCc1ccco1)C(=O)O (stereo not drawn)	62*	0	0	8	56*	9	AlphaScreen DR=>6.8
CCOC(=O)N1CCN(C(=O)C2CCN(Cc3cccc4ccccc34)CC2)CC1	51*	0	0	-4	11	18
COc1ccc(CN2CCN(Cc3ccccc3Cl)CC2)cc1OC	71*	0	1	0	11	22
COc1ccc(C(=O)N2CCN(Cc3c[nH]c4ccccc34)CC2)cc1	76*	0	0	16	-12	-6
Nc1c(C(=O)Nc2ccc(Cl)cc2)nnc2cc(-c3ccc(Cl)cc3)nn12	82*	0	0	5	7	5
COc1cc(/C=N/Nc2nnc(C(C)(C)C)c(=O)n2N)ccc1O	12	0	-1	8	nt	nt
O=C(O)C/C(=C\c1ccc2c(c1)OCCO2)c1nc2ccccc2s1	-6	0	2	0	nt	nt
COc1ccc(N2CCN(C/C=C/c3ccccc3[N+](=O)[O-])CC2)cc1	15	0	0	3	nt	nt
COc1ccc(C2=NC3(CCCCC3)N(CC(=O)Nc3cccc(OC)c3)C2=O)cc1	3	0	0	8	nt	nt
CN(Cc1ccccc1)C1CCN(Cc2ccccc2F)CC1	47	0	0	1	nt	nt
Cc1ccc(C(C)C)c(OCCCCN2CCNCC2)c1	75*	0	1	3	-6	-4
O=C(CN1C(=O)c2ccccc2C1=O)Nc1nncs1	-16	0	0	0	nt	nt

Source: PubChem BioAssay
